The text below walks through data of publication PMC5540273 (PLoS ONE, 2017).

Among the test systems are ERN1; FER; FES; FGFR1; FGFR2; FGFR3; FGFR4; FGR; FLT1; FLT3-autoinhibited; FLT3; FLT4; FRK.
Holding throughout (conditions): concentration: 1 μM,replicates: in singlicate; n = 1
The next assay relates to T1, ERK1.
T1 construct: gene MAPK3

For another assay, the system named is T2, ERK2.
T2 construct: gene MAPK1

In a further assay the test system is T3, ERK3.
T3 construct: gene MAPK6

In a further assay the test system is T4, ERK4.
T4 construct: gene MAPK4

The next assay has as its system T5, ERK5.
T5 construct: gene MAPK7

The next assay concerns T6, ERK8.
T6 construct: gene MAPK15

Another assay has as its system T7, FAK.
T7 construct: gene PTK2
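Further: KINOMEscan kinase panel screen.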

For the compound `CN(C)CCOc1ccc(-c2cc(-c3c[nH]nc3-c3ccccn3)ccn2)cc1` [GW835314], the “%Inh” value with ERK1 is 2%; in the assay on ERK2, 12%; in the assay on ERK3, 0%; in the assay with ERK4 it was 0%; with ERK5, 0%; in the assay with ERK8, 0%. Further, the “%Inh” value in the assay on ERN1 is recorded as 23%; in the assay on FAK, 1%; with FER, 19%; with FES, 0%; in the assay with FGFR1, 47%; with FGFR2, 17%. For the same compound, the “%Inh” value in the assay on FGFR3 is 31%; in the assay on FGFR4, 8%; in the assay on FGR, 7%; in the assay on FLT1 it was 0%; with FLT3-autoinhibited it was 35%; in the assay with FLT3, 59%. Further, the figures for the “%Inh” value in the assay on FLT4 and in the assay with FRK were 11% and 10%, respectively.

As to `CC(C)N1C(=O)Cc2cc(Nc3ncc(C(F)(F)F)c(NCc4cccc(S(C)(=O)=O)c4)n3)ccc21`, the “%Inh” value was found to be 0% with ERK1; 23% with ERK2; 0% in the assay with ERK3; 4% with ERK4; 14% with ERK5; 78% with ERK8. Besides, the “%Inh” value in the assay on ERN1 came out at 30%; with FAK it was 100%; in the assay on FER, 2%; in the assay with FES it was 19%; in the assay with FGFR1, 38%; with FGFR2, 52%. Also, the “%Inh” value in the assay with FGFR3 is 43%; in the assay with FGFR4, 16%; in the assay on FGR, 5%; in the assay with FLT1, 62%; with FLT3-autoinhibited, 57%; in the assay with FLT3 it was 97.6%. For the same compound, the entries for the “%Inh” value with FLT4 and in the assay with FRK were 89% and 0%, respectively.

As for `Cl.Oc1cc(-c2nc(-c3ccccc3)[nH]c2-c2ccncc2)ccc1Cl` [SB-386023], the “%Inh” value was found to be 0% in the assay on ERK1; 25% with ERK2; 0% in the assay on ERK3; 10% in the assay with ERK4; 42% with ERK5; 0% in the assay on ERK8. Further, the “%Inh” value with ERN1 turned out to be 4%; with FAK, 0%; in the assay on FER it was 2%; in the assay on FES, 48%; with FGFR1, 6%; in the assay with FGFR2, 2%. Further, the “%Inh” value with FGFR3 amounted to 0%; in the assay with FGFR4, 0%; in the assay with FGR, 56%; in the assay on FLT1, 2%; in the assay on FLT3-autoinhibited, 0%; in the assay on FLT3 it was 12%. Moreover, the “%Inh” value in the assay with FLT4 turned out to be 8%; in the assay with FRK, 73%.

For the compound `CCn1c(-c2nonc2N)nc2c(C#CC(C)(C)O)nc(OCCN)cc21.Cl.Cl` [GSK902056], the “%Inh” value with ERK1 turned out to be 0%; with ERK2 it was 0%; with ERK3, 0%; in the assay on ERK4 it was 5%; with ERK5, 0%; with ERK8 it was 22%. The “%Inh” value with ERN1 was 0%; in the assay with FAK it was 0%; with FER it was 15%; in the assay on FES it was 19%; with FGFR1, 0%; with FGFR2 it was 100%. Moreover, the “%Inh” value turned out to be 7% in the assay with FGFR3; 0% in the assay on FGFR4; 30% in the assay on FGR; 16% in the assay with FLT1; 0% in the assay with FLT3-autoinhibited; 0% in the assay with FLT3. Besides, the “%Inh” value with FLT4 worked out at 0%; with FRK it was 6%.

`CC(C)Nc1cc(-c2ccc3c(N)n[nH]c3c2)nc(N)n1` [GSK2221681]: the “%Inh” value with ERK1, with ERK2, in the assay with ERK3, in the assay on ERK4, in the assay with ERK5 and in the assay on ERK8 was 0% in each case. The “%Inh” value with ERN1 is on record as 1%; with FAK, 11%; in the assay on FER it was 1%; in the assay with FES, 0%; in the assay with FGFR1, 20%; in the assay with FGFR2 it was 0%. Further, the “%Inh” value in the assay on FGFR3 is reported as 5%; in the assay on FGFR4, 5%; with FGR, 3%; in the assay on FLT1, 18%; with FLT3-autoinhibited it was 0%; in the assay with FLT3 it was 0%. The “%Inh” value with FLT4 is 14%; in the assay with FRK, 3%.

`CNC(=O)c1ccccc1Sc1ccc2c(/C=C/c3ccccn3)n[nH]c2c1`: the “%Inh” value with ERK1 is given as 16%; in the assay with ERK2 it was 0%; in the assay on ERK3 it was 0%; in the assay with ERK4, 0%; with ERK5, 0%; with ERK8, 4%. Further, the “%Inh” value was found to be 0% in the assay with ERN1; 3% in the assay with FAK; 0% in the assay with FER; 0% in the assay on FES; 86% in the assay on FGFR2; 81% in the assay on FGFR3. The “%Inh” value in the assay on FGFR4 is 12%; in the assay on FGR it was 85%; in the assay with FLT1, 99.6%; in the assay on FLT3-autoinhibited, 15%; in the assay on FLT3, 0%; with FLT4 it was 100%. In addition, the “%Inh” value with FRK was 0%.

With `C[C@H]1Oc2cc(cnc2N)-c2c(nn(C)c2C#N)CN(C)C(=O)c2ccc(F)cc21`, the “%Inh” value with ERK1 worked out at 11%; in the assay with ERK2 it was 19%; in the assay with ERK3, 0%; in the assay with ERK4, 0%; in the assay on ERK5 it was 44%; in the assay with ERK8, 4%. Further, the “%Inh” value in the assay on ERN1 was 0%; with FAK, 100%; in the assay on FER, 98.8%; with FES, 93.8%; in the assay on FGFR1 it was 12%; in the assay with FGFR2 it was 26%. The “%Inh” value in the assay with FGFR3 is on record as 0%; in the assay on FGFR4, 0%; in the assay on FGR, 33%; in the assay on FLT1, 0%; with FLT3-autoinhibited it was 0%; with FLT3 it was 26%. The results for the “%Inh” value in the assay with FLT4 and in the assay on FRK were 0% and 92%, respectively.

For the compound `C[C@@H]1CCN(C(=O)CC#N)C[C@@H]1N(C)c1ncnc2[nH]ccc12`, the “%Inh” value in the assay on ERK1 is listed as 0%; in the assay on ERK2 it was 0%; in the assay with ERK3, 0%; in the assay with ERK4 it was 7%; with ERK5, 0%; with ERK8 it was 15%. Besides, the “%Inh” value was found to be 0% in the assay on ERN1; 3% in the assay on FAK; 15% with FER; 0% in the assay with FES; 0% in the assay on FGFR1; 0% in the assay with FGFR2. The “%Inh” value in the assay with FGFR3 is 0%; with FGFR4, 0%; with FGR, 1%; in the assay on FLT1, 0%; in the assay on FLT3-autoinhibited it was 0%; in the assay on FLT3 it was 0%. Besides, the “%Inh” value in the assay with FLT4 and with FRK was 0% throughout.

In the case of `Nc1nc(Nc2ccccc2)cc(-c2ccc3c(N)n[nH]c3c2)n1` [GSK2225749], the “%Inh” value was determined as 0% in the assay with ERK1; 0% in the assay with ERK2; 0% in the assay on ERK3; 0% in the assay on ERK4; 0% in the assay on ERK5; 37% in the assay with ERK8. In addition, the “%Inh” value in the assay with ERN1 is listed as 0%; in the assay on FAK, 0%; in the assay with FER, 0%; in the assay on FES, 0%; in the assay with FGFR1, 17%; in the assay with FGFR2, 10%. In addition, the “%Inh” value in the assay on FGFR3 was 18%; in the assay on FGFR4, 0%; in the assay on FGR, 0%; in the assay with FLT1 it was 10%; in the assay on FLT3-autoinhibited it was 19%; with FLT3, 2%. Further, the “%Inh” value is 9% with FLT4 and 0% with FRK.

For the compound `Cc1cc(C(=O)Nc2ccc(Oc3ccc4nc(NC(=O)C5CC5)cn4n3)cc2)nn1-c1ccccc1`, the “%Inh” value in the assay on ERK1 is recorded as 0%; in the assay on ERK2 it was 12%; with ERK3, 0%; in the assay on ERK4, 18%; in the assay on ERK5, 33%; in the assay on ERK8 it was 10%. In addition, the “%Inh” value with ERN1 is recorded as 0%; in the assay on FAK it was 30%; in the assay on FER, 14%; with FES it was 16%; with FGFR1 it was 21%; in the assay with FGFR2, 28%. Besides, the “%Inh” value is 7% in the assay on FGFR3; 13% in the assay on FGFR4; 59% with FGR; 88% in the assay with FLT1; 18% in the assay on FLT3-autoinhibited; 97.5% in the assay with FLT3. The figures for the “%Inh” value in the assay with FLT4 and in the assay with FRK were 94% and 0%, respectively.

Take `CN(C)CC(O)COc1ccc(Nc2nccc(-c3cnn4nc(N5CCOCC5)ccc34)n2)cc1` (stereo not shown) [GW767488]: the “%Inh” value is on record as 0% in the assay on ERK1; 12% with ERK2; 32% with ERK3; 6% with ERK4; 33% in the assay with ERK5; 98.9% in the assay on ERK8. In addition, the “%Inh” value in the assay with ERN1 was 75%; with FAK it was 22%; in the assay on FER, 11%; in the assay with FES, 10%; in the assay with FGFR1 it was 2%; in the assay on FGFR2, 6%. Besides, the “%Inh” value is 3% in the assay on FGFR3; 1% with FGFR4; 93.5% in the assay on FGR; 11% in the assay with FLT1; 40% in the assay with FLT3-autoinhibited; 58% in the assay on FLT3. Moreover, the figures for the “%Inh” value in the assay with FLT4 and with FRK were 24% and 0%, respectively.

Take `CCN(CC)CCCCNc1ncc2cc(-c3c(Cl)cccc3Cl)c(NC(=O)NC(C)(C)C)nc2n1`: the “%Inh” value in the assay with ERK1 came to 0%; in the assay on ERK2, 23%; with ERK3, 36%; with ERK4, 9%; in the assay on ERK5 it was 7%; with ERK8 it was 5%. For the same compound, the “%Inh” value turned out to be 48% in the assay on ERN1; 10% with FAK; 10% in the assay on FER; 21% in the assay with FES; 98.6% in the assay with FGFR1; 96.4% in the assay on FGFR2. In addition, the “%Inh” value with FGFR3 turned out to be 95.5%; with FGFR4, 28%; in the assay with FGR, 90.3%; in the assay with FLT1 it was 99%; with FLT3-autoinhibited, 24%; in the assay with FLT3, 98.1%. For the same compound, the “%Inh” value in the assay on FLT4 is on record as 83%; in the assay on FRK it was 96.2%.

For `Cc1cc2cn[nH]c2cc1-c1cccc2c(N)c(C(N)=O)nnc12`, the “%Inh” value is 22% in the assay with ERK1; 79% in the assay on ERK2; 37% with ERK3; 0% with ERK4; 17% in the assay with ERK5; 20% in the assay with ERK8. In addition, the “%Inh” value came to 47% in the assay on ERN1; 46% in the assay on FAK; 76% in the assay with FER; 72% in the assay on FES; 35% with FGFR1; 0% in the assay on FGFR2. Moreover, the “%Inh” value amounted to 0% in the assay on FGFR3; 0% with FGFR4; 50% with FGR; 0% in the assay with FLT1; 19% in the assay with FLT3-autoinhibited; 10% with FLT3. The “%Inh” value came to 2% with FLT4 and 31% in the assay on FRK.
